For 23 molecules, binding signal results are on record in paper PMC12529666, “Dysregulation of AGO2-miRNA dynamics underlies the AGO2-associated Lessel–Kreienkamp syndrome”.

Residue numbers refer to the chain shown, from its start.

B1: GTATCTTG (ssRNA)
RNA 1: GAGUUCUACAGUCCGACGAUCCCAACGUAUCUUGCACCUGGAAUUCUCGGGUGCCAA
RNA 2: UGGAGUGUGACAAUGGUGUUUG
DNA 1: GATCGTCGGACTGTAGAACTC
DNA 2: TTGGCACCCGAGAATTCCA
modifications: constant regions annealed to DNA blockers; guide miR-122 5' phosphate
B2: ATGTCTCG (ssRNA)
RNA 1: B1 RNA 1 with G27A, A29G, U33C
RNA 2: UGGAGUGUGACAAUGGUGUUUG
DNA 1: GATCGTCGGACTGTAGAACTC
DNA 2: TTGGCACCCGAGAATTCCA
modifications: constant regions annealed to DNA blockers; guide miR-122 5' phosphate
B3: GTACCTTG (ssRNA)
RNA 1: B1 RNA 1 with U30C
RNA 2: UGGAGUGUGACAAUGGUGUUUG
DNA 1: GATCGTCGGACTGTAGAACTC
DNA 2: TTGGCACCCGAGAATTCCA
modifications: constant regions annealed to DNA blockers; guide miR-122 5' phosphate
B4: ACATCTTA (ssRNA)
RNA 1: B1 RNA 1 with G27A, U28C, G34A
RNA 2: UGGAGUGUGACAAUGGUGUUUG
DNA 1: GATCGTCGGACTGTAGAACTC
DNA 2: TTGGCACCCGAGAATTCCA
modifications: constant regions annealed to DNA blockers; guide miR-122 5' phosphate
B5: ATGCTTCG (ssRNA)
RNA 1: B1 RNA 1 with G27A, A29G, U30C, C31U, U33C
RNA 2: UGGAGUGUGACAAUGGUGUUUG
DNA 1: GATCGTCGGACTGTAGAACTC
DNA 2: TTGGCACCCGAGAATTCCA
modifications: constant regions annealed to DNA blockers; guide miR-122 5' phosphate
B6: ACGCTTCG (ssRNA)
RNA 1: B1 RNA 1 with G27A, U28C, A29G, U30C, C31U, U33C
RNA 2: UGGAGUGUGACAAUGGUGUUUG
DNA 1: GATCGTCGGACTGTAGAACTC
DNA 2: TTGGCACCCGAGAATTCCA
modifications: constant regions annealed to DNA blockers; guide miR-122 5' phosphate
B7: ATACTCTA (ssRNA)
RNA 1: B1 RNA 1 with G27A, U30C, C31U, U32C, G34A
RNA 2: UGGAGUGUGACAAUGGUGUUUG
DNA 1: GATCGTCGGACTGTAGAACTC
DNA 2: TTGGCACCCGAGAATTCCA
modifications: constant regions annealed to DNA blockers; guide miR-122 5' phosphate
B8: GCATCTTG (ssRNA)
RNA 1: B1 RNA 1 with U28C
RNA 2: UGGAGUGUGACAAUGGUGUUUG
DNA 1: GATCGTCGGACTGTAGAACTC
DNA 2: TTGGCACCCGAGAATTCCA
modifications: constant regions annealed to DNA blockers; guide miR-122 5' phosphate
B9: GTGTCTTG (ssRNA)
RNA 1: B1 RNA 1 with A29G
RNA 2: UGGAGUGUGACAAUGGUGUUUG
DNA 1: GATCGTCGGACTGTAGAACTC
DNA 2: TTGGCACCCGAGAATTCCA
modifications: constant regions annealed to DNA blockers; guide miR-122 5' phosphate
B10: ACATTCTA (ssRNA)
RNA 1: B1 RNA 1 with G27A, U28C, C31U, U32C, G34A
RNA 2: UGGAGUGUGACAAUGGUGUUUG
DNA 1: GATCGTCGGACTGTAGAACTC
DNA 2: TTGGCACCCGAGAATTCCA
modifications: constant regions annealed to DNA blockers; guide miR-122 5' phosphate
B11: ACATCTTG (ssRNA)
RNA 1: B1 RNA 1 with G27A, U28C
RNA 2: UGGAGUGUGACAAUGGUGUUUG
DNA 1: GATCGTCGGACTGTAGAACTC
DNA 2: TTGGCACCCGAGAATTCCA
modifications: constant regions annealed to DNA blockers; guide miR-122 5' phosphate
B12: GCGCTTTG (ssRNA)
RNA 1: B1 RNA 1 with U28C, A29G, U30C, C31U
RNA 2: UGGAGUGUGACAAUGGUGUUUG
DNA 1: GATCGTCGGACTGTAGAACTC
DNA 2: TTGGCACCCGAGAATTCCA
modifications: constant regions annealed to DNA blockers; guide miR-122 5' phosphate
B13: ATGCTTTG (ssRNA)
RNA 1: B1 RNA 1 with G27A, A29G, U30C, C31U
RNA 2: UGGAGUGUGACAAUGGUGUUUG
DNA 1: GATCGTCGGACTGTAGAACTC
DNA 2: TTGGCACCCGAGAATTCCA
modifications: constant regions annealed to DNA blockers; guide miR-122 5' phosphate
B14: GTGTCTCG (ssRNA)
RNA 1: B1 RNA 1 with A29G, U33C
RNA 2: UGGAGUGUGACAAUGGUGUUUG
DNA 1: GATCGTCGGACTGTAGAACTC
DNA 2: TTGGCACCCGAGAATTCCA
modifications: constant regions annealed to DNA blockers; guide miR-122 5' phosphate
B15: ATGCCTTG (ssRNA)
RNA 1: B1 RNA 1 with G27A, A29G, U30C
RNA 2: UGGAGUGUGACAAUGGUGUUUG
DNA 1: GATCGTCGGACTGTAGAACTC
DNA 2: TTGGCACCCGAGAATTCCA
modifications: constant regions annealed to DNA blockers; guide miR-122 5' phosphate
B16: ATGTCCTG (ssRNA)
RNA 1: B1 RNA 1 with G27A, A29G, U32C
RNA 2: UGGAGUGUGACAAUGGUGUUUG
DNA 1: GATCGTCGGACTGTAGAACTC
DNA 2: TTGGCACCCGAGAATTCCA
modifications: constant regions annealed to DNA blockers; guide miR-122 5' phosphate
B17: ATGCCCTA (ssRNA)
RNA 1: B1 RNA 1 with G27A, A29G, U30C, U32C, G34A
RNA 2: UGGAGUGUGACAAUGGUGUUUG
DNA 1: GATCGTCGGACTGTAGAACTC
DNA 2: TTGGCACCCGAGAATTCCA
modifications: constant regions annealed to DNA blockers; guide miR-122 5' phosphate
B18: ATACTTTG (ssRNA)
RNA 1: B1 RNA 1 with G27A, U30C, C31U
RNA 2: UGGAGUGUGACAAUGGUGUUUG
DNA 1: GATCGTCGGACTGTAGAACTC
DNA 2: TTGGCACCCGAGAATTCCA
modifications: constant regions annealed to DNA blockers; guide miR-122 5' phosphate
B19: ATACCCTG (ssRNA)
RNA 1: B1 RNA 1 with G27A, U30C, U32C
RNA 2: UGGAGUGUGACAAUGGUGUUUG
DNA 1: GATCGTCGGACTGTAGAACTC
DNA 2: TTGGCACCCGAGAATTCCA
modifications: constant regions annealed to DNA blockers; guide miR-122 5' phosphate
B20: ACGCCTCG (ssRNA)
RNA 1: B1 RNA 1 with G27A, U28C, A29G, U30C, U33C
RNA 2: UGGAGUGUGACAAUGGUGUUUG
DNA 1: GATCGTCGGACTGTAGAACTC
DNA 2: TTGGCACCCGAGAATTCCA
modifications: constant regions annealed to DNA blockers; guide miR-122 5' phosphate
B21: ATATTCCG (ssRNA)
RNA 1: B1 RNA 1 with G27A, C31U, U32C, U33C
RNA 2: UGGAGUGUGACAAUGGUGUUUG
DNA 1: GATCGTCGGACTGTAGAACTC
DNA 2: TTGGCACCCGAGAATTCCA
modifications: constant regions annealed to DNA blockers; guide miR-122 5' phosphate
B22: ATGTTTCG (ssRNA)
RNA 1: B1 RNA 1 with G27A, A29G, C31U, U33C
RNA 2: UGGAGUGUGACAAUGGUGUUUG
DNA 1: GATCGTCGGACTGTAGAACTC
DNA 2: TTGGCACCCGAGAATTCCA
modifications: constant regions annealed to DNA blockers; guide miR-122 5' phosphate
B23: GCATTTCG (ssRNA)
RNA 1: B1 RNA 1 with U28C, C31U, U33C
RNA 2: UGGAGUGUGACAAUGGUGUUUG
DNA 1: GATCGTCGGACTGTAGAACTC
DNA 2: TTGGCACCCGAGAATTCCA
modifications: constant regions annealed to DNA blockers; guide miR-122 5' phosphate

Sequence of AGO2 F182del (Q9UKV8 other isoform, or with tags, fused parts or gaps S387D;S824A;S828D;S831D;S834A;del182-182): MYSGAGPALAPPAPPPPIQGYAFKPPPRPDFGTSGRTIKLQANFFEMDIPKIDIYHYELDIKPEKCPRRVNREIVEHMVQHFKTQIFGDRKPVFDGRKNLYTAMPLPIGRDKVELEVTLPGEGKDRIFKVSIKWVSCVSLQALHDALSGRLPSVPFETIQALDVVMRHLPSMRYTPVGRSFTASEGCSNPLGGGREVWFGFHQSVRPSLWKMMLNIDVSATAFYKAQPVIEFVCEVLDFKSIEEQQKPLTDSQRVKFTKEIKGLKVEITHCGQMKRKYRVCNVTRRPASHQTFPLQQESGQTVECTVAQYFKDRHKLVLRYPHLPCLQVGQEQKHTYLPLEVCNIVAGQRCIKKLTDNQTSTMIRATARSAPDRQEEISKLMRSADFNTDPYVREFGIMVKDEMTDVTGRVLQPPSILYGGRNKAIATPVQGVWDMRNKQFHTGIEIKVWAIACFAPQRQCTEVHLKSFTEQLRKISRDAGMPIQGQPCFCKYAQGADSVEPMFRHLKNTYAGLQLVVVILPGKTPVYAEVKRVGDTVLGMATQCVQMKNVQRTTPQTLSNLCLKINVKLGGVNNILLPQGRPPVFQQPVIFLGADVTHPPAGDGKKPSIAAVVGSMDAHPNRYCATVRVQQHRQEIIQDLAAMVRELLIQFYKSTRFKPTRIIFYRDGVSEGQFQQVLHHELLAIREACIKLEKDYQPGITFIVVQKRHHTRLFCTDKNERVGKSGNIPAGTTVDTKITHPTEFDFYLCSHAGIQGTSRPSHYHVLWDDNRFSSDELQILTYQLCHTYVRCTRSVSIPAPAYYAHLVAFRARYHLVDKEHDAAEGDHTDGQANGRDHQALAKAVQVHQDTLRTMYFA
Sequence of AGO2 T357M (Q9UKV8 whole entry T357M/S387D/S824A/S828D/S831D/S834A): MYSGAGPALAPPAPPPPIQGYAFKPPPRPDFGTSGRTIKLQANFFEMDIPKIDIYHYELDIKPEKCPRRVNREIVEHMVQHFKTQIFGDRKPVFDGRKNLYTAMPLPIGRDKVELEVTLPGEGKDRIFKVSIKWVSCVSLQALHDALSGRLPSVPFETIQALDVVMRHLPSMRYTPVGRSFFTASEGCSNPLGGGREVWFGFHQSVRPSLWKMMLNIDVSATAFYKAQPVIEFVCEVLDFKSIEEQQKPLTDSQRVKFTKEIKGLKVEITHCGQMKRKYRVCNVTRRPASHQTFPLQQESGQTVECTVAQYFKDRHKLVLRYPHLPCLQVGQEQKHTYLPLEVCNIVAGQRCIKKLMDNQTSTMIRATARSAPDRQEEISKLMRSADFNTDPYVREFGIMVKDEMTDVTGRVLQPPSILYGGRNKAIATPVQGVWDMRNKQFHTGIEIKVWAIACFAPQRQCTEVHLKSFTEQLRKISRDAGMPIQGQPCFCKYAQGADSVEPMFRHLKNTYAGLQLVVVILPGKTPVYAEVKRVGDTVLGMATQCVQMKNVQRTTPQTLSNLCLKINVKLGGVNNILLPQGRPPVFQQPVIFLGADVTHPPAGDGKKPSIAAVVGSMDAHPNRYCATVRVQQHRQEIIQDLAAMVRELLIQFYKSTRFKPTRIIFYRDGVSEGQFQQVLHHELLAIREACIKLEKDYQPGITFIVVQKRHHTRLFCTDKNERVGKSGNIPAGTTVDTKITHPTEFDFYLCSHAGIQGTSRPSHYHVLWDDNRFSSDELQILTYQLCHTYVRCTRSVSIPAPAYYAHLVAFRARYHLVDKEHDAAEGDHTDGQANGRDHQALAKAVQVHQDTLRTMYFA

The target in the first experiment is AGO2 L192P (Homo sapiens, UniProt Q9UKV8 1-859, L192P;S387D;S824A;S828D;S831D;S834A). The experiment in a line: RNA Bind-n-Seq (nitrocellulose filter binding and sequencing); miR-122 guide loaded in AGO2; 60 min incubation; 30 mM Tris pH 8.0, 100 mM potassium acetate, 2 mM magnesium acetate, 0.5 mM TCEP, 0.005% NP-40, 0.01 mg/ml yeast tRNA; 3 nM AGO2-miR-122, 100 nM RNA library; 60; high values mean tight binding. To be noted: protein: recombinant; tags: His6 (N-terminal, pFastBac HTA). Put shortly: (§1)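 Fold enrichment is each target's read fraction divided by its read fraction in the input library. Sf9 insect cells expressed His-tagged AGO2 from baculovirus; the protein was loaded with a synthetic guide RNA and purified by Ni-NTA and a biotinylated capture oligo. The bound RNA was extracted, reverse-transcribed, barcode-amplified and sequenced on Illumina.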
Sequence of AGO2 L192P (Q9UKV8 whole entry L192P/S387D/S824A/S828D/S831D/S834A): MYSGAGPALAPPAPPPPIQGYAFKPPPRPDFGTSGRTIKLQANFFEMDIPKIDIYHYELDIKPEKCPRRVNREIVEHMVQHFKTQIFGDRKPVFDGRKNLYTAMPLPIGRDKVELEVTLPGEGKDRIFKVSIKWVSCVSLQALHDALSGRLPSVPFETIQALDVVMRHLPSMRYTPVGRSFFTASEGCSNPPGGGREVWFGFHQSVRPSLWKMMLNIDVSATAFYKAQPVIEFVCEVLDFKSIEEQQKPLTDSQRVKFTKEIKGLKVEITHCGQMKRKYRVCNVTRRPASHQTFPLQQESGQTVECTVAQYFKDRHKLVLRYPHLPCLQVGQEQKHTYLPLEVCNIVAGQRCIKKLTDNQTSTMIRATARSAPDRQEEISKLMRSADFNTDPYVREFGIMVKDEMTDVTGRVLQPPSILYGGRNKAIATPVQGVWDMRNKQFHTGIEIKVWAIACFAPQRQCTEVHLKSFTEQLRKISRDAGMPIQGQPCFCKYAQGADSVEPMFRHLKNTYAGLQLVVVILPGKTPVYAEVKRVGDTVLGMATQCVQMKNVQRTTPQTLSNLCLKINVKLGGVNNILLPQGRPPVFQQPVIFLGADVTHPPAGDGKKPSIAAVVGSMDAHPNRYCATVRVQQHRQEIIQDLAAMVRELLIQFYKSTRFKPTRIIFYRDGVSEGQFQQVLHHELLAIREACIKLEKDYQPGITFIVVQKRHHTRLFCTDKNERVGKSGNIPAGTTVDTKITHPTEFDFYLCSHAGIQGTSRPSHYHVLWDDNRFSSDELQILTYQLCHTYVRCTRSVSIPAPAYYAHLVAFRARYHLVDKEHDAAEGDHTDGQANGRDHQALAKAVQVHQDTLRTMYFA
Turning to B1, the binding signal was 0.32 fold enrichment over input.
B2: the binding signal was 0.316 fold enrichment over input.
On to B3, for which the binding signal was 0.347 fold enrichment over input.
As for B4, the binding signal is 0.519 fold enrichment over input.
B5: the binding signal was 0.336 fold enrichment over input.
With B6, the binding signal was 0.346 fold enrichment over input.
For B7, the binding signal was 0.437 fold enrichment over input.
With B8, the binding signal was 0.349 fold enrichment over input.
Take B9: the binding signal was 0.335 fold enrichment over input.
B10: the binding signal is 0.493 fold enrichment over input.
On to B11, for which the binding signal is 0.386 fold enrichment over input.
Turning to B12, the binding signal was 0.333 fold enrichment over input.
As for B13, the binding signal was 0.354 fold enrichment over input.
With B14, the binding signal was 0.345 fold enrichment over input.
As to B15, the binding signal is 0.356 fold enrichment over input.
As for B16, the binding signal is 0.343 fold enrichment over input.
Turning to B17, the binding signal is 0.457 fold enrichment over input.
As to B18, the binding signal is 0.38 fold enrichment over input.
As to B19, the binding signal was 0.364 fold enrichment over input.
B20: the binding signal is 0.351 fold enrichment over input.
As to B21, the binding signal is 0.389 fold enrichment over input.
In the case of B22, the binding signal was 0.353 fold enrichment over input.
Turning to B23, the binding signal is 0.358 fold enrichment over input.

Another experiment deals with AGO2 A367P (Homo sapiens, UniProt Q9UKV8 1-859, A367P;S387D;S824A;S828D;S831D;S834A). The description is as above. The conditions noted are these: protein: recombinant; tags: His6 (N-terminal, pFastBac HTA). Put shortly: as §1
Sequence of AGO2 A367P (Q9UKV8 whole entry A367P/S387D/S824A/S828D/S831D/S834A): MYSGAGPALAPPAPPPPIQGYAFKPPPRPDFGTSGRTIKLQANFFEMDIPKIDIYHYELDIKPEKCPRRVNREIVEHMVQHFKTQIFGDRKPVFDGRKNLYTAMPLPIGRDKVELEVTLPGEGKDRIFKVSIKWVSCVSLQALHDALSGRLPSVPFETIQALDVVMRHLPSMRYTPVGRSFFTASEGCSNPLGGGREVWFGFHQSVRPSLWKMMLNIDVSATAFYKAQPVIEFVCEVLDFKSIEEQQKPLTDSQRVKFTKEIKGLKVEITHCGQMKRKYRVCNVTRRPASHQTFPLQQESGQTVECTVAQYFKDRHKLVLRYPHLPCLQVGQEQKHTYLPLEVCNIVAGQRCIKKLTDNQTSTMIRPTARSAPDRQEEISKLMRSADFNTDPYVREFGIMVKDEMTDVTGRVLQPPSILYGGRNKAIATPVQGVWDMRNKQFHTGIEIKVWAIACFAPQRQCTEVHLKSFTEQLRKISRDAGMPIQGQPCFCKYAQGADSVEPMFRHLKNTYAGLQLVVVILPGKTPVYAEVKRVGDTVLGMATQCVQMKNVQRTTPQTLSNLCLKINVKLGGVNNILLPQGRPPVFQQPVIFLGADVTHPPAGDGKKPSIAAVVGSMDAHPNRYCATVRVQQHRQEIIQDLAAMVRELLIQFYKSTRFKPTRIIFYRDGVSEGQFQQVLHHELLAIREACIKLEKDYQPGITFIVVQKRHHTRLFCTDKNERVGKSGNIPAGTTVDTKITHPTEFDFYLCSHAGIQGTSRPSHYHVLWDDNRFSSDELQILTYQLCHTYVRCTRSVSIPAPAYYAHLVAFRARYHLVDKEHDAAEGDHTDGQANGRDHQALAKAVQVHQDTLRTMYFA
Turning to B1, the binding signal is 0.127 fold enrichment over input.
B3: the binding signal was 0.128 fold enrichment over input.
Still for that read-out and setting: next, B4: 0.197 fold enrichment over input; B5: 0.127 fold enrichment over input.
The same measure, in the same setting: in the case of B6 it was 0.139 fold enrichment over input; in that of B7, 0.187 fold enrichment over input.
On to B8, for which the binding signal is 0.123 fold enrichment over input.
On to B9, for which the binding signal is 0.131 fold enrichment over input.
Turning to B10, the binding signal was 0.178 fold enrichment over input.
Regarding B11, the binding signal was 0.135 fold enrichment over input.
As to B12, the binding signal is 0.137 fold enrichment over input.
B13: the binding signal is 0.12 fold enrichment over input.
On the same count and under the same terms, in the case of B14 it was 0.125 fold enrichment over input; in that of B15, 0.131 fold enrichment over input; in that of B16, 0.122 fold enrichment over input.
For B17, the binding signal is 0.166 fold enrichment over input.
As to B18, the binding signal was 0.138 fold enrichment over input.
On to B19, for which the binding signal was 0.126 fold enrichment over input.
Regarding B20, the binding signal was 0.15 fold enrichment over input.
Same read-out and setting: next, B21: 0.136 fold enrichment over input; B22: 0.123 fold enrichment over input.
As for B23, the binding signal was 0.127 fold enrichment over input.

A further experiment has as its target AGO2 T357M (Homo sapiens, UniProt Q9UKV8 1-859, T357M;S387D;S824A;S828D;S831D;S834A). Described as above. To be noted: protein: recombinant; tags: His6 (N-terminal, pFastBac HTA). Put shortly:
as §1
On to B1, for which the binding signal is 0.448 fold enrichment over input.
As for B2, the binding signal was 0.415 fold enrichment over input.
In the case of B3, the binding signal is 0.482 fold enrichment over input.
Turning to B4, the binding signal was 0.562 fold enrichment over input.
For B5, the binding signal was 0.474 fold enrichment over input.
Regarding B6, the binding signal is 0.445 fold enrichment over input.
Turning to B7, the binding signal is 0.545 fold enrichment over input.
Take B8: the binding signal was 0.425 fold enrichment over input.
As to B9, the binding signal is 0.447 fold enrichment over input.
On to B10, for which the binding signal is 0.557 fold enrichment over input.
Consider B11, for which the binding signal is 0.458 fold enrichment over input.
As to B12, the binding signal is 0.462 fold enrichment over input.
Turning to B13, the binding signal was 0.455 fold enrichment over input.
On to B14, for which the binding signal was 0.468 fold enrichment over input.
For the molecule B15, the binding signal is 0.51 fold enrichment over input.
On to B16, for which the binding signal was 0.425 fold enrichment over input.
Take B17: the binding signal is 0.544 fold enrichment over input.
On the same count and under the same terms, next, B18: 0.553 fold enrichment over input.
In the case of B19, the binding signal is 0.522 fold enrichment over input.
Regarding B20, the binding signal was 0.48 fold enrichment over input.
On to B21, for which the binding signal is 0.541 fold enrichment over input.
Same read-out and setting: next, B22: 0.462 fold enrichment over input; B23: 0.486 fold enrichment over input.

The target in a further experiment is AGO2 F182del (Homo sapiens, UniProt Q9UKV8 1-859, S387D;S824A;S828D;S831D;S834A;del182-182). The description is as above. To be noted: protein: recombinant; tags: His6 (N-terminal, pFastBac HTA). Put shortly:
as §1
For the molecule B4, the binding signal was 0.33 fold enrichment over input.
As for B7, the binding signal was 0.128 fold enrichment over input.
On to B10, for which the binding signal is 0.309 fold enrichment over input.
